Measurements published in the supplement of paper PMC10941209.
Unmarked numbers belong to inactive results.

Test system: Toxoplasma gondii RH 2F1 tachyzoites (intracellular in HFF)
Experiment: parasite survival relative to DMSO control; higher = less antiparasitic activity, active = 20 or less
Conditions: 1 µM; 72 h
Summary of the method: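 Toxoplasma gondii RH-2F1 tachyzoites expressing β-galactosidase (5 × 10^3 per well) were used to infect HFF cells at 5 × 10^3 cells/well in 96-well plates for 3 h in D2 medium. Cells then received compound at 1 μM for 72 h at 37°C in 5% CO2, were lysed for 15 min, and were given CPRG, with absorbance at 570 nm read after 30 min. Survival denotes this signal as a percentage of DMSO-treated infected controls. Each value reflects 2 or more biological replicates.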

Question: `CN1C(=O)C(c2ccccc2)C(=O)N(c2ccccc2)c2cc(C(F)(F)F)ccc21` (stereo not given) was tested. Which parasite survival did it give?
Answer: 79.5%

Question: With `CC(C)CCN1C(=O)C(C2=NS(=O)(=O)c3cc(NS(C)(=O)=O)ccc3N2)=C(O)[C@@H]2[C@H]3CC[C@H](C3)[C@@H]21` as the compound, how does the parasite survival read?
Answer: 72.3%

Question: `CC(C)Oc1ccc(-n2cnc3cc(/C=C\c4ccc(C(C)(C)O)cc4)ccc32)cc1` was tested. Which parasite survival did it give?
Answer: 31.7%

Question: With `CC(=O)N[C@H](C)C(=O)N[C@H](Cc1ccccc1)C(=O)O` as the compound, how does the parasite survival read?
Answer: 61.2%

Question: `O=C(NCCN1CCCCC1)c1cccc(C(F)(F)F)c1` was tested. Which parasite survival did it give?
Answer: 67.5%

Question: How did the parasite survival turn out when `CCc1cc(O)c(Oc2cccnc2N)cc1F` was run?
Answer: 44.6%

Question: With `NC(=S)N/N=C/c1ncccc1N` as the compound, how does the parasite survival read?
Answer: 37.3%

Question: `CCOc1noc2cc(OCCC3CCN(c4ccc(C)nn4)CC3)ccc12` was tested. Which parasite survival did it give?
Answer: 45%

Question: `Cc1cc(C2CCCCC2)n(O)c(=O)c1` was tested. Which parasite survival did it give?
Answer: 15.8% (active)

Question: `Cc1cc(Nc2ccc(F)cc2)nc(SCc2nc3ccccc3[nH]2)n1` was tested. Which parasite survival did it give?
Answer: 42.4%

Question: `Nc1nc(NC2Cc3ccc(F)cc3C2)nc(N2CCCCC2)n1` (stereo not given) was tested. Which parasite survival did it give?
Answer: 41.9%

Question: Which parasite survival does the source give for `Cc1ccc(C)c(OCCCCCCN2C[C@H](O)[C@@H](O)[C@H](O)[C@H]2CO)c1` here?
Answer: 62.8%

Question: For `Nc1nc(C(F)(F)F)cc2c1[nH]c(=O)n2Cc1ccccc1`, which parasite survival is on record?
Answer: 49.1%

Question: Which parasite survival does the source give for `CCN(CC)S(=O)(=O)c1ccc(Cl)c(C(=O)Nc2sc3c(c2C#N)CCCC3)c1` here?
Answer: 44%

Question: With `CCC[C@@H]1C[C@@H](C(=O)N[C@@H]([C@H]2O[C@H](SC)[C@H](O)[C@@H](O)[C@H]2O)[C@H](C)Cl)N(C)C1` as the compound, how does the parasite survival read?
Answer: 16.1% (active)

Question: For `c1ccc(Cn2c(-c3ccccn3)nc3ccccc32)cc1`, which parasite survival is on record?
Answer: 61.7%

Question: With `Cc1ccn2c(C(=O)NCc3ccccc3)c(C)nc2c1` as the compound, how does the parasite survival read?
Answer: 49.6%

Question: How did the parasite survival turn out when `N#CCN1C(=O)COc2cc(F)c(N3C(=O)c4ccccc4C3=O)cc21` was run?
Answer: 67.4%

Question: Which parasite survival does the source give for `CCNC(=O)Nc1cn2c(-c3ncc(CC)cn3)cc(-c3cccnc3)cc2n1` here?
Answer: 34.6%

Question: `Clc1cccc(-c2nnc(-c3ccccc3)o2)c1` was tested. Which parasite survival did it give?
Answer: 62.8%

Question: `O=[N+]([O-])c1cn(Cc2nc(O)nc(O)c2Br)cn1` was tested. Which parasite survival did it give?
Answer: 58.1%

Question: `NCc1ccc(S(N)(=O)=O)cc1` was tested. Which parasite survival did it give?
Answer: 84.2%

Question: With `Fc1ccc2c(/C=C/c3cccnc3)c[nH]c2c1` as the compound, how does the parasite survival read?
Answer: 29.1%

Question: For `N=c1n(CCN2CCCCC2)c2ccccc2n1CC(O)COc1ccc(Cl)cc1Cl` (stereo not given), which parasite survival is on record?
Answer: 10.8% (active)

Question: `Fc1ccc(-n2cc(Cn3c(-c4cccc(F)c4)nc4ccccc43)nn2)cc1` was tested. Which parasite survival did it give?
Answer: 50.1%

Question: With `CC1(C)CC(NC(=O)C(=O)Nc2ccc(Cl)cc2)CC(C)(C)N1` as the compound, how does the parasite survival read?
Answer: 69.9%

Question: Which parasite survival does the source give for `CCC(CC)[C@H](NC(C)=O)[C@@H]1[C@H](O)[C@@H](C(=O)O)C[C@H]1NC(=N)N` here?
Answer: 69.6%

Question: With `COC1CC2CCC(C)C(O)(O2)C(=O)C(=O)N2CCCCC2C(=O)OC(C(C)CC2CCC(OCCO)C(OC)C2)CC(=O)C(C)/C=C(\C)C(O)C(OC)C(=O)C(C)CC(C)/C=C/C=C/C=C/1C` (stereo not given) as the compound, how does the parasite survival read?
Answer: 56.8%

Question: For `CCOc1ccc(/C=N/NC(=O)C2CC2c2ccc(C(C)(C)C)cc2)cc1OCC` (stereo not given), which parasite survival is on record?
Answer: 51.6%

Question: For `O=C(c1ccc(F)cc1)N1CCN2C(=O)c3ccccc3C12c1ccccc1` (stereo not given), which parasite survival is on record?
Answer: 64.9%

Question: How did the parasite survival turn out when `CCCCOC(=O)Nc1cc2nc(C3CCCCC3)[nH]c2cc1N(CC)CC` was run?
Answer: 5.06% (active)

Question: Which parasite survival does the source give for `CC(N)C12CC3CC(CC(C3)C1)C2` (stereo not given) here?
Answer: 78.3%

Question: With `NC(=O)c1ccc(I)c([N+](=O)[O-])c1` as the compound, how does the parasite survival read?
Answer: 59.1%

Question: How did the parasite survival turn out when `COc1ccc(SC(=O)N[C@H](CCC(=O)O)C(=O)O)cc1` was run?
Answer: 56.2%

Question: For `CCc1nc2ccccn2c1C(=O)NCc1ccccc1`, which parasite survival is on record?
Answer: 79.5%

Question: `COc1c(NC(=O)[C@H]2CC[C@@H](COc3ccc([N+](=O)[O-])cc3)CC2)c(F)cc2c(=O)c(C(=O)O)cn(C3CC3)c12` was tested. Which parasite survival did it give?
Answer: 47.7%

Question: For `CC(Cc1ccccc1)C(=O)Nc1ccc(Cl)cc1C(=O)O` (stereo not given), which parasite survival is on record?
Answer: 42%

Question: How did the parasite survival turn out when `COc1cc(Cc2cnc(N)nc2N)c2c(c1OC)OC(C1CC1)C=C2` (stereo not given) was run?
Answer: 10.4% (active)

Question: With `OC1O[C@H](CSc2ccc(F)cc2)[C@@H](O)[C@H]1O` (stereo not given in full) as the compound, how does the parasite survival read?
Answer: 49.9%

Question: With `COc1ccc(CNC(=O)C(NS(=O)(=O)c2ccc3nc(C)sc3c2)C(C)C)cc1` (stereo not given) as the compound, how does the parasite survival read?
Answer: 56.4%
